Activity calls are given as the source filed them. Rule for the calls: active = hit-call score of the fitted dose curve at least 0.9, where 1 is the maximum; inactive = score below 0.9.
Assays:
[1] = ATG_CRE_CIS: Attagene CIS-FACTORIAL HepG2 Assay for human cAMP Responsive Element (CRE) binding protein 3 (AID 2282926); conditions: HepG2 CRE cis-reporter, Attagene multiplexed mRNA; actives raise or lower the signal
How it was run: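 We dosed HepG2 cells bearing multiple cis-promoter reporter units for 24 h and measured reporter mRNA by RT-PCR with capillary electrophoresis detection. Bidirectional concentration-response fitting used DMSO as negative control.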

[2] = target: CCAAT/enhancer-binding protein beta (Homo sapiens) (UniProt P17676); assay: ATG_C_EBP_CIS: Attagene CIS-FACTORIAL HepG2 Assay for human CCAAT/Enhancer Binding Protein (C/EBP) beta (AID 2282927); conditions: HepG2 Attagene cis-factorial transcription factor reporter; actives raise or lower the signal
How it was run: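 Transiently transfected HepG2 (MRTU library, endogenous TF-driven promoters); 24 h dosing; total RNA → oligo(dT) RT → PCR → 6-FAM primer extension → HpaI digest → CE; fit bidirectionally vs DMSO.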

[3] = ATG_CMV_CIS: Attagene CIS-FACTORIAL HepG2 Assay for human CMV (Internal Marker) (AID 2282928); conditions: HepG2 CMV promoter reporter, transcription factor profiling; actives raise or lower the signal;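 note: endpoint acts as a background internal control marker rather than a target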
How it was run: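 CMV internal-marker background readout in transiently transfected HepG2 cells bearing cis-regulated reporter units. Reporter mRNA is measured 24 h after dosing by RT-PCR and capillary electrophoresis, with bidirectional fitting against DMSO.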

[4] = ATG_DR4_LXR_CIS: Attagene CIS-FACTORIAL HepG2 Assay for human Liver X Receptor (LXR), DR4 submotif (AID 2282929); conditions: HepG2 Attagene DR4 cis-reporter, mRNA transcription; actives raise or lower the signal
How it was run: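 HepG2 cells were transiently transfected with multiple cis-regulated reporter units and dosed for 24 hours. The DR4 reporter mRNA was quantified by RT-PCR, 6-FAM labelling and capillary electrophoresis. Bidirectional fits used DMSO as baseline.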

[5] = target: Aryl hydrocarbon receptor (Homo sapiens) (UniProt P35869); assay: ATG_Ahr_CIS: Attagene CIS-FACTORIAL HepG2 Assay for human Aryl Hydrocarbon Receptor (Ahr) (AID 2282930); conditions: HepG2 AhR cis-factorial reporter transcription; actives raise or lower the signal
How it was run: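 Read-out: reporter mRNA quantified by RT-PCR with fluorescent primer extension and capillary electrophoresis. Human HepG2 liver cells carried transfected cis-promoter reporter units and were exposed to chemical for 24 h; gain or loss fitted relative to DMSO.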

[6] = ATG_AP_1_CIS: Attagene CIS-FACTORIAL HepG2 Assay for human Activator Protein 1 (AP-1) (AID 2282931); conditions: HepG2 Attagene cis-factorial AP-1 reporter mRNA; actives raise or lower the signal
How it was run: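 HepG2 cells transiently transfected with cis-element-driven reporter transcription units, dosed for 24 hours. Reporter mRNA measured by RT-PCR, 6-FAM labelling, HpaI digestion and capillary electrophoresis. Bidirectional fitting against DMSO baseline.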

[7] = ATG_AP_2_CIS: Attagene CIS-FACTORIAL HepG2 Assay for human Activator Protein 2 (AP-2) (AID 2282932); conditions: HepG2 AP-2 cis-reporter, Attagene transcription factor profiling; actives raise or lower the signal
How it was run: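 Multiplexed mRNA reporter assay in HepG2: cis-regulated units report endogenous factor activity after 24 h treatment. Fluorescence from capillary electrophoresis of RT-PCR products gives the signal, with DMSO as baseline.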

[8] = ATG_BRE_CIS: Attagene CIS-FACTORIAL HepG2 Assay for human Bone Morphogenetic Protein (BMP) Response Element (BRE) (AID 2282933); conditions: HepG2 BMP response element reporter, Attagene transcription factor profiling; actives raise or lower the signal
How it was run: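 HepG2 cells transiently transfected with CIS reporter units (endogenous TF activity, BMP response element), dosed 24 h. Reporter mRNA quantified by RT-PCR, fluorescent labelling and capillary electrophoresis; bidirectional fit vs DMSO baseline.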

[9] = target: Retinoic acid receptor alpha (Homo sapiens) (UniProt P10276); assay: ATG_DR5_RAR_CIS: Attagene CIS-FACTORIAL HepG2 Assay for human Retinoic Acid Receptor Alpha (RARE), DR5 submotif (AID 2282934); conditions: HepG2 Attagene cis-factorial RARE DR5 reporter, mRNA; actives raise or lower the signal
How it was run: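 Read-out: DR5-driven reporter transcript measured by RT-PCR, 6-FAM primer extension, HpaI digest and capillary electrophoresis. Human HepG2 liver cells carry transiently transfected cis-element reporter constructs; dosing lasts 24 h. Gain or loss of signal fitted against DMSO baseline.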

[10] = target: Transcription factor E2F1 (Homo sapiens) (UniProt Q01094); assay: ATG_E2F_CIS: Attagene CIS-FACTORIAL HepG2 Assay for human E2F Transcription Factor 1 (AID 2282935); conditions: HepG2 Attagene cis-reporter, E2F reporter RNA transcripts; actives raise or lower the signal
How it was run: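 Measures reporter transcript levels via RT-PCR with capillary electrophoresis detection in HepG2 cells harboring cis-regulated reporter units; 24 h post-dose; bidirectional curve fitting with DMSO as baseline.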

[11] = ATG_E_Box_CIS: Attagene CIS-FACTORIAL HepG2 Assay for human Enhancer Box (E-box) (AID 2282936); conditions: HepG2 E-box cis-reporter transcription, actives raise or lower the signal
How it was run: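 First, HepG2 cells receive multiple cis-regulated reporter constructs by transient transfection. Next, chemicals are applied for 24 h. Finally, reporter mRNA is quantified via RT-PCR and capillary electrophoresis, with DMSO as baseline.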

[12] = ATG_M_61_CIS: Attagene CIS-FACTORIAL HepG2 Assay for M61 Transcription Factor (Internal Marker) (AID 2282937); conditions: HepG2 Attagene CIS-FACTORIAL M61 internal marker reporter; actives raise or lower the signal
How it was run: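 HepG2 cells transiently transfected with multiplexed cis-promoter reporter units reporting endogenous transcription factor activity, measured 24 h after dosing. Reporter mRNA quantified by RT-PCR and capillary electrophoresis; bidirectional fit against DMSO baseline.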

[13] = ATG_EGR_CIS: Attagene CIS-FACTORIAL HepG2 Assay for human Early Growth Response 1 (EGR1) (AID 2282938); conditions: HepG2 Attagene CIS-FACTORIAL EGR reporter mRNA; actives raise or lower the signal
How it was run: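 HepG2 cells transiently transfected with cis-element-driven multiplexed reporter units, dosed for 24 h. EGR1-element reporter mRNA quantified by RT-PCR, 6-FAM labelling, HpaI digestion and capillary electrophoresis; bidirectional fit versus DMSO.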

[14] = ATG_M_19_CIS: Attagene CIS-FACTORIAL HepG2 Assay for M19 Transcription Factor (Internal Marker) (AID 2282939); conditions: HepG2 Attagene CIS-FACTORIAL M19 internal marker reporter; actives raise or lower the signal
How it was run: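 HepG2 cells transiently transfected with cis-regulated multiplexed reporter units, dosed 24 h. Reporter mRNA quantified by RT-PCR and capillary electrophoresis; internal background marker fitted bidirectionally versus DMSO.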

[15] = ATG_Ets_CIS: Attagene CIS-FACTORIAL HepG2 Assay for human Erythroblast Transformation Specific (ETS) (AID 2282941); conditions: HepG2 ETS cis-reporter transcription, actives raise or lower the signal
How it was run: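 HepG2 cells transfected with multiple cis-regulated reporter units measuring endogenous ETS-driven transcription, 24 h after dosing. Reporter mRNA quantified by RT-PCR with capillary electrophoresis; bidirectional fit relative to DMSO.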

[16] = target: Hepatocyte nuclear factor 3-beta (Homo sapiens) (UniProt Q9Y261); assay: ATG_FoxA2_CIS: Attagene CIS-FACTORIAL HepG2 Assay for human Forkhead box A2 (FOXA2) (AID 2282942); conditions: HepG2 cis-reporter transcription factor activity, 24 h; actives raise or lower the signal
How it was run: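 HepG2 transiently transfected with a multiplexed cis-promoter reporter library read endogenous FOXA2 activity. After 24 h compound exposure, reporter mRNA was quantified by RT-PCR, HpaI digestion and capillary electrophoresis. Bidirectional fit against DMSO.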

[17] = ATG_FoxO_CIS: Attagene CIS-FACTORIAL HepG2 Assay for human Forkhead box O (FoxO) (AID 2282943); conditions: HepG2 Attagene cis-reporter, FoxO element, mRNA; actives raise or lower the signal
How it was run: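 Read-out: fluorescence of 6-FAM-labelled reporter cDNA fragments resolved by capillary electrophoresis. Transiently transfected HepG2 cells were dosed for 24 h; activity fitted in both directions relative to DMSO controls.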

[18] = ATG_GATA_CIS: Attagene CIS-FACTORIAL HepG2 Assay for human GATA Binding Protein (AID 2282944); conditions: HepG2 GATA cis-element reporter, Attagene multiplex mRNA; actives raise or lower the signal
How it was run: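 HepG2 cells transiently transfected with multiplexed cis-element reporter units measure endogenous GATA activity; after 24 h compound exposure, reporter mRNA quantified by RT-PCR and capillary electrophoresis. Changes fitted in both directions vs DMSO.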

[19] = ATG_GLI_CIS: Attagene CIS-FACTORIAL HepG2 Assay for human Zinc Finger Protein GLI1 (AID 2282945); conditions: HepG2, Attagene cis-factorial reporter mRNA, GLI element; actives raise or lower the signal
How it was run: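 Transiently transfected HepG2 cells report endogenous transcription factor activity via cis-element-driven reporter units. After 24 h compound exposure, reporter mRNA was measured by RT-PCR with capillary electrophoresis; bidirectional fitting against DMSO baseline.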

Measured: AC50

Chain of CCAAT/enhancer-binding protein beta (Homo sapiens) (P17676 whole entry, looked up): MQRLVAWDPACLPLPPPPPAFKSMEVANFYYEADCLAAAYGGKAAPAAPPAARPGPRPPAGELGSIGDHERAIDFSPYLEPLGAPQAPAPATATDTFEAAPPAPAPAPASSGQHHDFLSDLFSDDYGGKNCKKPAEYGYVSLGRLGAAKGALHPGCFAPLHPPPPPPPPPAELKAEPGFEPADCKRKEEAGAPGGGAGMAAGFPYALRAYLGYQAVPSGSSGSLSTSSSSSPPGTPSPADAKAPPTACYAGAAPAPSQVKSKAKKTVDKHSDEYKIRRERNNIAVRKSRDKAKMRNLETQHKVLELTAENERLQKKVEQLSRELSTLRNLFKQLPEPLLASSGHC
Chain of Transcription factor E2F1 (Homo sapiens) (Q01094 whole entry, looked up): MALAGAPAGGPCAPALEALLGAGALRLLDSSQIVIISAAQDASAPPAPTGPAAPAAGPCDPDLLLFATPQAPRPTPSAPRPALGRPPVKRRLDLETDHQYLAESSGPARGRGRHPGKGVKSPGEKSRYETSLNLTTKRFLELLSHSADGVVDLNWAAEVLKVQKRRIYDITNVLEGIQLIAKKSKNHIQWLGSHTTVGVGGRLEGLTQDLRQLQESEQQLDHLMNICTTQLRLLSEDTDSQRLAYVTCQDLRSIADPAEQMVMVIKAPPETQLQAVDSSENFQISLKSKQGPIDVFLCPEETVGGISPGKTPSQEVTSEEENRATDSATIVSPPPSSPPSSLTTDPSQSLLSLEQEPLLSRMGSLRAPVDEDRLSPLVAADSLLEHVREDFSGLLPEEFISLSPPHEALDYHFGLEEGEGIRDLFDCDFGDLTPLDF
Chain of Aryl hydrocarbon receptor (Homo sapiens) (P35869 whole entry, looked up): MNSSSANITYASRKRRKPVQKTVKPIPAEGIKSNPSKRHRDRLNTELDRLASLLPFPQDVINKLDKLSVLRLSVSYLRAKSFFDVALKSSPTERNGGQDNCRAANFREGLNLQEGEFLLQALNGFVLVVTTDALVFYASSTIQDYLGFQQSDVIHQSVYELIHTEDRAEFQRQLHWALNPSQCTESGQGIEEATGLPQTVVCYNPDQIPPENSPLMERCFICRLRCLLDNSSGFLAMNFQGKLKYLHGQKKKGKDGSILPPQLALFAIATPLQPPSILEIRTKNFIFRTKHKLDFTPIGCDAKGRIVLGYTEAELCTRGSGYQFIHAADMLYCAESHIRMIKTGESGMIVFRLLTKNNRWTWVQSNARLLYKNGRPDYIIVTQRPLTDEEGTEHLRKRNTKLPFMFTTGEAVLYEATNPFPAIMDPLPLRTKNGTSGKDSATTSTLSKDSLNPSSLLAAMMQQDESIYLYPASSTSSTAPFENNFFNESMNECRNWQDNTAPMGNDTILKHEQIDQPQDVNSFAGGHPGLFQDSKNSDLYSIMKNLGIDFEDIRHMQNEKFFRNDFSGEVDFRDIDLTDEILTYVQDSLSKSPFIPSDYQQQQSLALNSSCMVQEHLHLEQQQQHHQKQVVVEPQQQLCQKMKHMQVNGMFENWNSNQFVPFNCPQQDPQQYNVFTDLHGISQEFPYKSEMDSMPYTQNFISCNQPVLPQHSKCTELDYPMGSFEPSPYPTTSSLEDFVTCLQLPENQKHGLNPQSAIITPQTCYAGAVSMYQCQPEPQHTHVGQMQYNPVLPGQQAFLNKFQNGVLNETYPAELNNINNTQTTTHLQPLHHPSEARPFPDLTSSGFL
Chain of Hepatocyte nuclear factor 3-beta (Homo sapiens) (Q9Y261 whole entry, looked up): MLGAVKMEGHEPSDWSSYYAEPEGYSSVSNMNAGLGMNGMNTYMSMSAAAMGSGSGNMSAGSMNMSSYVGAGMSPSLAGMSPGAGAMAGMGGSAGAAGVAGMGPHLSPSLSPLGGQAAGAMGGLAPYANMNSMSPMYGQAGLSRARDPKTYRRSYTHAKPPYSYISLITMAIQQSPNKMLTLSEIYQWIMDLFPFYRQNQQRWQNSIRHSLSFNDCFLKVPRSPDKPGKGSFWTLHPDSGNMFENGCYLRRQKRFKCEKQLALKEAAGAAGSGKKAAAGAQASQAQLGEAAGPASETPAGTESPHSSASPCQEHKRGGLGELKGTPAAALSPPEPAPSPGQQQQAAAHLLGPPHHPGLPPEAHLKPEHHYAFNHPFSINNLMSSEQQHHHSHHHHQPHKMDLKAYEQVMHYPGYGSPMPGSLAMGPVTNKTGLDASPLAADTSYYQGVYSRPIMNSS
Chain of Retinoic acid receptor alpha (Homo sapiens) (P10276 whole entry, looked up): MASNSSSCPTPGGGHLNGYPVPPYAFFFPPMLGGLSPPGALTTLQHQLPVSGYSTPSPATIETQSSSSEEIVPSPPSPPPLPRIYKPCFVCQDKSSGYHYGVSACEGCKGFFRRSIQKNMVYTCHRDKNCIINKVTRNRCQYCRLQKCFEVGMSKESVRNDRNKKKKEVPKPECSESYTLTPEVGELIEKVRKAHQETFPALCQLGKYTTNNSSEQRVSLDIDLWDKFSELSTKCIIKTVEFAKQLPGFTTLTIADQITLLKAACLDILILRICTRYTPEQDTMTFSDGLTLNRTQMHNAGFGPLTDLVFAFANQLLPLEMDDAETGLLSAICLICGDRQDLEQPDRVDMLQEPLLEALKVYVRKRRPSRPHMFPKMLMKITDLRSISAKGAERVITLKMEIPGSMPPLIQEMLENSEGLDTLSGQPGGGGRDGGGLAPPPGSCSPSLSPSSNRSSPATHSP

CSc1c(Cl)c(Cl)c(Cl)c(Cl)c1Cl
active: [1] 169 µM | [3] 26.3 µM | [4] 32 µM | [11] 26 µM | [19] 185 µM
inactive: all other assays above

CN(C)C(=S)SC(=S)N(C)C
inactive: all assays above

Cc1ccc(-c2ccccc2)cc1
inactive: all assays above

C=CCCCCCCCCCC
inactive: all assays above

IC(I)I
active: [5] 12.8 µM
inactive: all other assays above

COS(=O)(=O)O
inactive: all assays above
